FPR binder: binds the human formylpeptide receptor FPR; P21462; FPR-expressing cells, fluorescent ligand binding, flow cytometry; inhibition, % (no concentration beside the values); actives 0.74% (n = 24,000); AID 440
Target sequence (P21462 whole entry, looked up): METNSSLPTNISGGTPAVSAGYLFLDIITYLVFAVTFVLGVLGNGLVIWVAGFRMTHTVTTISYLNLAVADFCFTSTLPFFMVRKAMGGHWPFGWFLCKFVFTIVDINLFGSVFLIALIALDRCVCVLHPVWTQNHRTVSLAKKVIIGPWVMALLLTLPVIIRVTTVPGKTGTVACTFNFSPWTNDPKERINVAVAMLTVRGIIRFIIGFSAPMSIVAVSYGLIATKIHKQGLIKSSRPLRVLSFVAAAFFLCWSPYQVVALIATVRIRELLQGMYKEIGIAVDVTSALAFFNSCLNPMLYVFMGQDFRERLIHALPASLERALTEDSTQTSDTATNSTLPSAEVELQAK
Proteasome disasm: blocks ATP-dependent breakdown of the yeast 26S proteasome; actives 0.2% (n = 24,000); AID 751; anti-FLAG beads, GFP-proteasome disassembly, flow cytometry; inhibition of disassembly, % (no concentration beside the values);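 active = inhibition of disassembly above about 33%, limit read from the data; inconclusive = likely self-fluorescent, control bead median signal at least 40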;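 note: higher percent means more bead fluorescence retained so stronger block of disassembly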
VLA-4 antagonist: blocks LDV-FITC ligand binding to Mn2+-activated human VLA-4 integrin. P13612. Jurkat cells, LDV-FITC binding with Mn2+, flow cytometry; 100% = Mn2+-driven binding gain fully reversed. inhibition, % at 10 µM (by protocol). actives 0.2% (n = 24,000);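 active = inhibition above 50%; inconclusive = compound itself fluorescent, judged against control cell fluorescence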
Jurkat autofluor: counter-screen for VLA-4 integrin: compound autofluorescence in Jurkat cells; flow cytometry; hits give high values; 1 = vehicle-only cell background; fluorescence ratio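 (tested at 10 µM compound in the well)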; actives 0.61% (n = 24,000);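 active = fluorescence ratio above 2.44, which is 1 plus 3 SD of all ratios; inconclusive = signal too bright to measure linearly, ratio around 10 or more; inactive = fluorescence ratio below 2.44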;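 note: green fluorescence of cells measured with 488 nm excitation and 530 nm emission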
VLA-4 allo ag: allosterically activates the human VLA-4 integrin; 24,000 tested, under 10 active; activation, % at 10 µM (by protocol); P13612; AID 528; Jurkat cells, LDV-FITC binding, flow cytometry;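 active = fluorescent ligand binding to cells raised by more than 40% of the manganese-induced maximum; inconclusive = compound's own fluorescence above 85% of the ligand control signal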
FPRL1 binder: binds the human formylpeptide receptor-like-1 FPRL1; P25090; FPRL1-expressing cells, fluorescent ligand binding inhibition, flow cytometry; inhibition, % (concentration not given with the values); actives 0.3% (n = 24,000); AID 441
Target sequence (P25090 whole entry, looked up): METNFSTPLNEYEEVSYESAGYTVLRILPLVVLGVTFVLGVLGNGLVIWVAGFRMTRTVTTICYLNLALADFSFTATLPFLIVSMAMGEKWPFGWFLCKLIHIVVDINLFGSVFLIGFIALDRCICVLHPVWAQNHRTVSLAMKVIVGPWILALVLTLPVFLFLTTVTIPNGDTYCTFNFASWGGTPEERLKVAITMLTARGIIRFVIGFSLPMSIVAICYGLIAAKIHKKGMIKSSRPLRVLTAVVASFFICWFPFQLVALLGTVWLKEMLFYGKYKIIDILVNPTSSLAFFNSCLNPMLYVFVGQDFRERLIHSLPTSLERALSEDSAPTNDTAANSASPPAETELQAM
Of the large screens only hits and unclear results are named; the others gave an inactive call. Hits are enriched below; roughly 1.9% of the tested compounds scored in any of these assays. Cut-off read from the data, not from the text of the source, unless noted: active = inhibition above about 30%; inconclusive = no clear call, values can overlap the other calls; inactive = below that.

COC(=O)c1ccc2c(=O)n(CCC3=CCCCC3)c(SCC(=O)N3CCCC3)nc2c1	none
COC(=O)c1ccc2c(c1)NC(=O)C(N1CCCC1)S2 (stereo not given)	VLA-4 antagonist inconclusive, Jurkat autofluor 5, VLA-4 allo ag inconclusive
COc1cc(C2C(C(=O)c3ccco3)=C(O)C(=O)N2c2cc(C)on2)cc(Br)c1O (stereo not given)	FPR binder 39, FPRL1 binder 31 (no result: Proteasome disasm, VLA-4 antagonist, Jurkat autofluor, VLA-4 allo ag)
CCOC(=O)NC(CC(=O)O)c1ccc(OCC)cc1 (stereo not given)	none
COc1cccc2c1C(=O)c1c(O)c3c(c(O)c1C2=O)C[C@@](O)(C(=O)CO)C[C@@H]3O[C@H]1C[C@H](N)[C@H](O)[C@H](C)O1	Proteasome disasm inconclusive, VLA-4 antagonist inconclusive, Jurkat autofluor 6.3, VLA-4 allo ag inconclusive
COc1ccc(N(CC(=O)NCc2cccnc2)S(=O)(=O)c2c(C)nn(C)c2C)cc1	none
COc1ccc(NC(=O)C2C(=O)N(CCO)C3(C)CC2c2ccccc2O3)cc1 (stereo not given)	none
COc1ccccc1C1/C(=C(/O)c2ccccc2)C(=O)C(=O)N1CC(C)C (stereo not given)	FPR binder 63
CCN(CCCc1ccccc1)CCCc1ccccc1	FPR binder 54
COc1ccc(C2/C(=C(/O)c3ccccc3)C(=O)C(=O)N2CC(C)O)c(OC)c1 (stereo not given)	FPR binder 42, VLA-4 antagonist inconclusive, VLA-4 allo ag inconclusive
COc1ccc(C(N)CCc2ccco2)cc1 (stereo not given)	VLA-4 antagonist inconclusive, VLA-4 allo ag inconclusive
CC1Cc2ccccc2N1C(=O)c1cc2c(=O)n3ccccc3nc2n1C (stereo not given)	VLA-4 antagonist inconclusive, VLA-4 allo ag inconclusive
CCCCn1c(NC(=O)c2ccccc2Cl)c(C#N)c2nc3ccccc3nc21	none (no result: Proteasome disasm, VLA-4 antagonist, Jurkat autofluor, VLA-4 allo ag)
O=C1CC(N2CCN(C3CCc4ccccc4C3)CC2)C(=O)N1c1ccccc1 (stereo not given)	none
Cc1cccn2c(=O)c3cc(C(=O)N4c5ccccc5CC4C)n(C)c3nc12 (stereo not given)	VLA-4 antagonist inconclusive, Jurkat autofluor 2.7, VLA-4 allo ag inconclusive
COc1ccccc1C1/C(=C(/O)c2ccc(C)cc2)C(=O)C(=O)N1CC(C)O (stereo not given)	none (no result: Proteasome disasm, VLA-4 antagonist, Jurkat autofluor, VLA-4 allo ag)
COc1ccccc1CNC(=O)CCCN1C(=O)COc2ccc(C)cc21	none
CCCCc1nc2ccccc2n2cc3c(=O)n(C)c(=O)n(C)c3c12	none
C=CCN(c1ccccc1)S(=O)(=O)c1ccc2c(c1)oc(=O)n2C	VLA-4 antagonist inconclusive, Jurkat autofluor 2.5, VLA-4 allo ag inconclusive
CCOc1ccc(C(CC(=O)O)NC(=O)C23CC4CC(CC(C4)C2)C3)cc1 (stereo not given)	VLA-4 antagonist 111 (no result: FPR binder, Proteasome disasm, FPRL1 binder)
COc1ccc(C2C(C(C)=O)=C(C)N=c3s/c(=C/c4ccc5c(c4)OCO5)c(=O)n32)cc1 (stereo not given)	none
Cc1ccc(N2CCN(C(=S)c3ccc(N(C)C)cc3)CC2)cc1	VLA-4 antagonist inconclusive, Jurkat autofluor 3.5, VLA-4 allo ag inconclusive
CC(C)(C)OC(=O)N1CC=C2C(C#N)=C(N)C(C#N)(C#N)C(c3cccs3)C2C1 (stereo not given)	VLA-4 antagonist inconclusive, VLA-4 allo ag inconclusive
Cc1ccc(C2C3CSCC=C3C(C#N)=C(N)C2(C#N)C#N)cc1 (stereo not given)	Proteasome disasm 40, VLA-4 antagonist inconclusive, Jurkat autofluor 8.8, VLA-4 allo ag inconclusive
Cc1nnc(SCc2nc3ccccc3s2)n1-c1ccccc1	Proteasome disasm inconclusive, VLA-4 antagonist inconclusive, Jurkat autofluor 2.8, VLA-4 allo ag inconclusive
Cc1cc(C)n2nc(SCc3cc(=O)n4c(C)cccc4n3)nc2n1	none
CCOc1cc2[nH]c(=O)n(CCCCC(=O)NC3CCCCC3)c(=O)c2cc1OCC	none
COc1ccc2nc(NC(=O)C3CCCN(S(=O)(=O)c4cccc5nonc45)C3)sc2c1 (stereo not given)	VLA-4 antagonist inconclusive, Jurkat autofluor 2.6, VLA-4 allo ag inconclusive
CCCc1noc2c1C(c1ccoc1)C(C#N)=C(N)N2 (stereo not given)	none
O=C(O)CCC(=O)NC1CCCCC1NC(=O)CCC(=O)O (stereo not given)	none
CCC(C)C(NS(=O)(=O)c1ccc(C)cc1)C(=O)NCCN1CCOCC1 (stereo not given)	none
CN(C(=O)COC(=O)C1CCN(S(=O)(=O)c2cccs2)CC1)C1CCS(=O)(=O)C1 (stereo not given)	none
Cc1nc(SCC(=O)c2c[nH]c3ccccc23)n[nH]1	VLA-4 antagonist inconclusive, Jurkat autofluor 3.4, VLA-4 allo ag inconclusive
O=C(Cn1cc2c(n1)CCCCC2)N1CCc2ccccc21	none
Cc1noc(C)c1S(=O)(=O)Nc1ccc(C(=O)NC2CCCCC2)cc1	VLA-4 antagonist inconclusive, Jurkat autofluor 3, VLA-4 allo ag inconclusive
Cc1cccn2c(=O)c3cc(C#N)c(=NC(=O)c4ccncc4)n(Cc4ccco4)c3nc12	VLA-4 antagonist inconclusive, Jurkat autofluor 4.1, VLA-4 allo ag inconclusive
Nc1ccc(CN2CCN(c3ccc4ccccc4n3)CC2)cc1	none
COc1ccccc1C(=O)Nc1cc(-c2nn3c(C)nnc3s2)ccc1C	none
COc1ccc(-c2nc(-c3ccc(NC(=O)c4ccc(Br)o4)cc3)no2)cc1OC	FPR binder 43, FPRL1 binder 50
CCOC(=O)C1CCN(C(=O)c2sc3nc(-c4ccccc4)cn3c2C)CC1	VLA-4 antagonist inconclusive, Jurkat autofluor 2.8, VLA-4 allo ag inconclusive
COC(=O)c1[nH]c(C)c(/C(O)=C2\C(=O)C(=O)N(CCN3CCOCC3)C2c2cccs2)c1C (stereo not given)	FPR binder 54
CCCCCOC(=O)Cn1c(=O)oc2ccccc21	FPR binder 31
CCOc1cc(C2C(C(=O)c3ccc(C)o3)=C(O)C(=O)N2CCc2ccccc2)ccc1O (stereo not given)	FPR binder 90 (no result: Proteasome disasm, VLA-4 antagonist, Jurkat autofluor, VLA-4 allo ag)
CCOc1cccc(/C(O)=C2/C(=O)C(=O)N(Cc3ccco3)C2c2ccncc2)c1 (stereo not given)	FPR binder 48 (no result: Proteasome disasm, VLA-4 antagonist, Jurkat autofluor, VLA-4 allo ag)
COc1ccccc1-n1c(SC)nc(O)cc1=O	FPR binder 41
S=C(c1ccc(N2CCOCC2)cc1)N1CCCCC1	none
Cc1[nH]n2c(=O)c(C#N)c(-c3ccccc3)nc2c1-c1ccccc1	FPR binder 90 (no result: Proteasome disasm, VLA-4 antagonist, Jurkat autofluor, VLA-4 allo ag)
COc1cccc(-n2c(SCC(=O)N3CCCC3)nc3c([nH]c4ccccc43)c2=O)c1	none
COc1ccccc1N1CCN(C(=O)c2sc3nc(-c4ccccc4)cn3c2C)CC1	VLA-4 antagonist inconclusive, Jurkat autofluor 3.2, VLA-4 allo ag inconclusive
Cc1[nH]n2c(=O)c3c(nc2c1-c1ccccc1)CCC3	FPR binder 40 (no result: Proteasome disasm, VLA-4 antagonist, Jurkat autofluor, VLA-4 allo ag)
O=C(C1=C(O)C(=O)N(Cc2ccco2)C1c1ccccc1)c1cccs1 (stereo not given)	FPR binder 71 (no result: Proteasome disasm, VLA-4 antagonist, Jurkat autofluor, VLA-4 allo ag)
